Reference: PubChem BioAssay (NCATS)
Inconclusive results are not listed. Values without a mark were called inactive. The source made the active and inactive calls. Calls come from the whole dose curve; as a rule, active = well fitted curve in the direction sought with a large enough effect; inconclusive = small, poorly fitted or top-dose-only effect, or another doubt; inactive = no such curve, though single readings can be large; an effect the other way counts as inactive or inconclusive.

Columns and labels:
[1] = target: Cellular tumor antigen p53 (Homo sapiens) (UniProt P04637); experiment: Primary qHTS for small molecule compounds that upregulate eGFP-tagged delta133p53alpha (in N-terminal) cells. (AID 2060322); settings: NCI-H358 eGFP-delta133p53alpha fluorescence, 24 h; activation: stronger effect = higher value; note: nearly all actives have a fitted effect of over 75% in size; note: potency is the fitted concentration of half-maximal effect;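 for activation: cells pre-induced with doxycycline then dosed without doxycycline; series mostly up to about 56 µM; 0% = DMSO vehicle and 100% = reference activator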
Sequence of Cellular tumor antigen p53 (Homo sapiens) (P04637 whole entry, looked up): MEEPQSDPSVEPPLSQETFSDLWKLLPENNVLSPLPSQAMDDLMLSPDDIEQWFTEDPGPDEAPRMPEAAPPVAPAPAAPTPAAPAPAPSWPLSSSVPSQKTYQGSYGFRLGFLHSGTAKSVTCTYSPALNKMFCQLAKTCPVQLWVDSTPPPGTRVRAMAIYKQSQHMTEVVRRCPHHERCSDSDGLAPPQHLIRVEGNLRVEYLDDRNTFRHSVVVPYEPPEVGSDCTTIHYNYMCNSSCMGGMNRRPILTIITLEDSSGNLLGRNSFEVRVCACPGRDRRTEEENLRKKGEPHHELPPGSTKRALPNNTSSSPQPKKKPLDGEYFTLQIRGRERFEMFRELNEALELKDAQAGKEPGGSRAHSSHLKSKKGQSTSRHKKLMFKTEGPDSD
How it was run: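 NCI-H358 cells pre-induced 24 h with 10 ng/ml doxycycline for eGFP-delta133p53alpha, plated dox-free and exposed 24 h at 37C to titrated compounds. Fixed, Hoechst-stained; gated GFP peak intensity by laser scanning cytometry, normalized to DMSO (0%) and 57.5 uM 5-azacytidine (100%).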

[2] = target: Aldehyde dehydrogenase, mitochondrial (Homo sapiens) (UniProt P05091); experiment: qHTS for Inhibitors of the Aldehyde Dehydrogenase Family (ALDH2) Primary screen (AID 2061308);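 note: plate controls were vehicle for no effect and reference inhibitor for full effect; nearly all actives have a fitted effect of over 55% in size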
[3] = qHTS for Inhibitors of the Aldehyde Dehydrogenase Family (ALDH1A2, ALDH1A3, ALDH2, ALDH3A1) (AID 2061307); note: nearly all actives have a fitted effect of over 50% in size; for Potency: test system not described further here; potency is the fitted concentration of half-maximal effect
[4] = target: Retinaldehyde dehydrogenase 3 (Homo sapiens) (UniProt P47895); experiment: qHTS for Inhibitors of the Aldehyde Dehydrogenase Family (ALDH1A3) Confirmatory screens (AID 2061311); note: nearly all actives have a fitted effect of over 60% in size; note: potency is the fitted concentration of half-maximal effect
[5] = target: Retinal dehydrogenase 2 (Homo sapiens) (UniProt O94788); experiment: qHTS for Inhibitors of the Aldehyde Dehydrogenase Family (ALDH1A2) Confirmation screens (AID 2061314); note: nearly all actives have a fitted effect of over 65% in size; note: potency is the fitted concentration of half-maximal effect
[6] = target: Aldehyde dehydrogenase 1A1 (Homo sapiens) (UniProt P00352); experiment: qHTS for Inhibitors of the Aldehyde Dehydrogenase Family (ALDH1A1) Confirmatory screens (AID 2061316); note: nearly all actives have a fitted effect of over 65% in size; note: potency is the fitted concentration of half-maximal effect
[7] = target: Retinaldehyde dehydrogenase 3 (Homo sapiens) (UniProt P47895); experiment: qHTS for Inhibitors of the Aldehyde Dehydrogenase Family (ALDH1A3) Primary screen (AID 2061315);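 note: plate controls were DMSO vehicle for no effect and reference inhibitor for full effect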

COc1cc([C@H]2OC[C@](O)(Cc3ccc(O[C@@H]4O[C@H](CO)[C@@H](O)[C@H](O)[C@H]4O)c(OC)c3)[C@@H]2CO)ccc1O
activation [1]: -1.53%
Potency [2]: inactive

Cc1c(C)c(NCC(=O)N(C)C2CCN(Cc3ccc(C(N)=O)cc3)CC2)c(C)c(C)c1N
activation [1]: 1.43%
Potency [2]: inactive

COc1cc(/C=C/C(=O)O[C@H]2[C@H](O)[C@@H](CO)O[C@@]2(CO)O[C@H]2O[C@H](CO)[C@@H](O)[C@H](O)[C@H]2O)cc(OC)c1O
activation [1]: -32.8%
Potency [2]: inactive

CN(C)c1ccc(NC(=O)NS(=O)(=O)c2ccc(Cl)cc2)cc1
activation [1]: -1.67%
Potency [3]: 6.34 µM (active)
Potency [4]: 2.83 µM (active)
Potency [5]: 10.1 µM (active)
Potency [6]: 7.98 µM (active)

COC(CCc1ccc(O)cc1)CC(=O)CCc1ccc(O)cc1 (stereo unspecified)
activation [1]: 7.63%
Potency [3]: inactive
Potency [7]: inactive
Potency [6]: inactive

C/C=C/C1=CC2=C(CO1)C(=O)[C@](C)(O)[C@H](OC(=O)c1c(O)cc(OC)c(O)c1C)C2
activation [1]: 3.82%
Potency [2]: inactive

C=C1CC[C@@H]2[C@](C)(CO)[C@H](O)CC[C@@]2(C)[C@@H]1CC(O)C1=CCOC1=O (stereo partly specified)
activation [1]: -5.34%
Potency [2]: inactive

COC(=O)C1=CO[C@@H](O[C@@H]2O[C@H](CO)[C@@H](O)[C@H](O)[C@H]2O)[C@@H]2C(CO)=CC[C@H]12
activation [1]: 0%
Potency [2]: inactive

COc1cc2ncnc(Nc3ccc(O)cc3)c2cc1OC
activation [1]: 4.46%
Potency [2]: inactive

COC(=O)c1c(CC=C(C)C)c(OC2OC(CO)C(O)C(O)C2O)c2ccccc2c1OC1OC(CO)C(O)C(O)C1O (stereo unspecified)
activation [1]: 20.6%
Potency [2]: inactive

CN1CCCC1Cc1c[nH]c2ccc(CCS(=O)(=O)c3ccccc3)cc12 (stereo unspecified)
activation [1]: 24.3%
Potency [2]: inactive

CC[n+]1c(/C=C/C=C2/N(C)c3ccccc3C2(C)C)sc2ccccc21
activation [1]: -26.3%
Potency [3]: 22.5 µM (active)
Potency [4]: 12.7 µM (active)
Potency [5]: 12.7 µM (active)
Potency [6]: 12.7 µM (active)

CO[C@]1(NC(=O)CSC(F)F)C(=O)N2C(C(=O)O)=C(CSc3nnnn3CCO)CO[C@H]21
activation [1]: -7.53%
Potency [3]: inactive
Potency [4]: inactive
Potency [5]: inactive
Potency [7]: inactive
Potency [6]: 14.2 µM (active)

COc1cc(C2c3cc4c(c(O)c3CC(CO)C2C(=O)O)OCO4)cc(OC)c1O (stereo unspecified)
activation [1]: 9.82%
Potency [2]: inactive

C=C[C@H]1C(O[C@@H]2O[C@H](CO)[C@@H](O)[C@H](O)[C@H]2O)OC=C2C(=O)N3CCc4c([nH]c5ccccc45)C3CC21 (stereo partly specified)
Potency [1]: 5.22 µM (active)
Potency [2]: inactive

C=C1CCC2C(C)(COC3OC(COC(=O)CC(=O)O)C(O)C(O)C3O)CCCC2(C)C1CCC1=CCOC1=O (stereo unspecified)
activation [1]: 8.4%
Potency [2]: inactive

O=C(/C=C/c1ccccc1O)O[C@@H]1O[C@H](CO)[C@@H](O)[C@H](O)[C@H]1O
activation [1]: 0%
Potency [2]: inactive

CC(=O)c1c(C)cccc1O[C@@H]1O[C@H](CO)[C@@H](O)[C@H](O)[C@H]1O
activation [1]: 13%
Potency [2]: inactive

C=C1CC[C@H]2[C@@](C)(CCC(O)[C@@]2(C)CO)[C@@H]1C/C=C(/C(=O)O)C(O)CO (stereo partly specified)
activation [1]: -16.1%
Potency [2]: inactive

COC(=O)C[C@H]1[C@]2(C)C3=C(C)[C@H](c4ccoc4)C[C@H]3O[C@@H]2[C@H](OC(C)=O)C2[C@](C)(C(=O)OC)C=CC(=O)[C@@]21C (stereo partly specified)
activation [1]: 11.6%
Potency [2]: inactive

CC(C)CC1NC(=O)C2CC3(O)c4ccccc4NC3N2C1=O (stereo unspecified)
activation [1]: -9.92%
Potency [2]: inactive

O=C(OC[C@@]1(O)CO[C@@H](O[C@H]2[C@H](Oc3ccc(O)cc3)O[C@H](CO)[C@@H](O)[C@@H]2O)[C@@H]1O)c1ccc(O)cc1
activation [1]: -19.1%
Potency [2]: inactive

COc1cc(N2CCC(N3CCN(C)CC3)CC2)ccc1Nc1ncc(Cl)c(-c2c[nH]c3ccccc23)n1
Potency [1]: 8.49 µM (active)
Potency [2]: inactive

COc1cc(C(=O)OCC2=CCC3C(C(=O)O)=COC(O[C@@H]4O[C@H](CO)[C@@H](O)[C@H](O)[C@H]4O)C23)ccc1O (stereo partly specified)
activation [1]: -9.82%
Potency [2]: inactive

CNS(=O)(=O)c1ccccc1Nc1nc(Nc2ccc(N3CCN(C)CC3)cc2OC)ncc1Br
Potency [1]: 9.53 µM (active)
Potency [2]: inactive

C#CCCCn1cc(-c2cccc3c2N[C@@H](C)CC(=O)N3)cn1
activation [1]: -18.8%
Potency [2]: inactive

CC1=CC(=O)CC(C)(C)C1CO[C@@H]1O[C@H](CO)[C@@H](O)[C@H](O)[C@H]1O (stereo partly specified)
activation [1]: 6.25%
Potency [2]: inactive

CC(/C=C/C1(O)C(C)CC(O)CC1(C)C)OC1OC(CO)C(O)C(O)C1O (stereo unspecified)
activation [1]: -12.2%
Potency [2]: inactive

O=C(/C=C/c1ccc(O)cc1)O[C@H]1[C@@H]2C=CO[C@@H](O[C@@H]3O[C@H](CO)[C@@H](O)[C@H](O)[C@H]3O)[C@@H]2[C@@]2(CO)O[C@@H]12
activation [1]: -7.63%
Potency [2]: inactive

CC1(C(=O)O)CC[C@]2(C(=O)OC3OC(CO)C(O)C(O)C3O)CC[C@]3(C)C(=CCC4[C@@]5(C)CC[C@H](OC6OCC(O)C(O)C6OC6OC(CO)C(O)C(O)C6O)C(C)(C)C5CC[C@]43C)C2C1 (stereo partly specified)
activation [1]: -5.34%
Potency [2]: inactive

COC(=O)C1=CO[C@@H](O[C@@H]2O[C@H](CO[C@@H]3O[C@H](COC(=O)/C=C/c4cc(OC)c(O)c(OC)c4)[C@@H](O)[C@H](O)[C@H]3O)[C@@H](O)[C@H](O)[C@H]2O)[C@@H]2C(CO)=CC[C@H]12
activation [1]: -14.3%
Potency [2]: inactive

CC1=C(CCC(C)O[C@@H]2O[C@H](CO)[C@@H](O)[C@H](O)[C@H]2O)C(C)(C)CCC1=O (stereo partly specified)
activation [1]: -16.8%
Potency [2]: inactive
